37 molecules from PubChem BioAssay (NCATS) can be followed below.

Molecules are shown by their SMILES. Results filed as inconclusive are left out. Active and inactive are the calls of the source. Calls follow the shape of the full dose curve.

Assay [1] in a line: Primary qHTS for Huh7 cytotoxicity: counterscreen for inhibitors of MERS-S pseudotyped particle cell entry (AID 1479147).
The nature of assay [2]: Primary qHTS for Vero E6 cytotoxicity: counterscreen for inhibitors of SARS-S pseudo-typed particle cell entry (AID 1479150; also: potency is read from the fitted curve at half-maximal effect). (In general: Quantitative high-throughput screening tests each substance at several concentrations.)
Assay [3] is described as follows: Confirmatory qHTS for VERO E6 Cytotoxicity Assay: Counterscreen for SARS-CoV-2 CPE Assay (AID 1508605). Also: nearly all actives have a fitted effect of over 60% in size. Also: potency is read from the fitted curve at half-maximal effect.
Assay [4] can be described thus: Primary qHTS for inhibitors of MERS-S pseudo-typed particle cell entry (AID 1479149). Also: nearly all actives have a fitted effect of over 60% in size. Also: potency is read from the fitted curve at half-maximal effect.
Assay [5] is described as follows: Confirmatory qHTS for activators (rescue) of SARS-CoV-2 Cytopathic Effect (CPE) (AID 1508606). Also: nearly all actives have a fitted effect of over 70% in size. Also: potency is read from the fitted curve at half-maximal effect.

As to `CN(C)CCOC1=Cc2ccccc2Sc2ccc(Cl)cc21`, the Potency entry in assay [1] and in assay [2] was “inactive” in each case.

In the case of `CCCOC(C(=O)OC1CCN(C)CC1)(c1ccccc1)c1ccccc1`, the Potency entry in assay [1], in assay [2] and in assay [3] was “inactive” in each case.

Regarding `CCCCN(CCCC)CC(O)c1cc(Cl)cc2c1-c1ccc(Cl)cc1/C2=C/c1ccc(Cl)cc1` (stereo unspecified), the Potency entry in assay [1] and in assay [2] was “inactive” in each case.

With `C=C1C(=C/C=C2\CCC[C@]3(C)[C@@H]([C@H](C)/C=C/[C@@H](O)C4CC4)CC[C@@H]23)C[C@@H](O)C[C@@H]1O`, the Potency entry in assay [1] and in assay [2] was “inactive” in each case.

As to `O=C(CCCN1CCC(O)(c2ccc(Br)cc2)CC1)c1ccc(F)cc1`, the Potency result in assay [2] is “inactive”.

In the case of `COc1cc(N)c(Cl)cc1C(=O)NC1CCN(CCCOc2ccc(F)cc2)CC1OC` (stereo unspecified), the Potency result in assay [2] was “inactive”.

As for `CCC(C)(C)c1ccc(CC(C)CN2C[C@@H](C)O[C@@H](C)C2)cc1` (stereo partly specified), the Potency entry in assay [2] is “inactive”.

Turning to `CCN(CC)CCOc1ccc2c(c1)C(=O)c1cc(OCCN(CC)CC)ccc1-2`, the Potency in assay [3] is 11.2 µM (active).

Regarding `COc1ccc(CCN2CCC(Nc3nc4ccccc4n3Cc3ccc(F)cc3)CC2)cc1`, the Potency in assay [4] is 12.6 µM (active).

As to `COC(=O)C1=C(C)NC(C)=C(C(=O)O[C@@H]2CCCN(Cc3ccccc3)C2)[C@@H]1c1cccc([N+](=O)[O-])c1`, in assay [3], the Potency is 11.2 µM (active). The Potency result in assay [5] is “inactive”.

Turning to `CC(C)OC(=O)C(C(=O)OC(C)C)=C1SC=CS1`, the Potency entry in assay [4] and in assay [2] was “inactive” each time.

For the molecule `CC(C)COCC(CN(Cc1ccccc1)c1ccccc1)N1CCCC1` (stereo unspecified), the Potency in assay [4] was 8.91 µM (active); in assay [5], 11.2 µM (active). In addition, the Potency result in assay [2] and in assay [3] was “inactive” in each case.

Regarding `CCCCCCCCCCCCCCCC[N+](C)(C)CCN(Cc1ccc(OC)cc1)c1ncccn1`, the Potency in assay [4] is 10 µM (active).

As for `CN1CCN(CCCN2c3ccccc3Sc3ccc(S(=O)(=O)N(C)C)cc32)CC1`, in assay [3], the Potency entry was “inactive”.

In the case of `COC(=O)[C@H]1[C@H]2C[C@@H]3c4[nH]c5cc(OC)ccc5c4CCN3C[C@H]2C[C@@H](OC(=O)/C=C/c2ccc(O)c(OC)c2)[C@@H]1OC`, the Potency result in assay [1], in assay [2] and in assay [3] was “inactive” in each case. Besides, the Potency in assay [5] is 12.6 µM (active).

For the molecule `O=c1[nH]c2ccccc2n1CCCN1CCN(C(c2ccccc2)c2ccccc2)CC1`, the Potency entry in assay [1] and in assay [2] was “inactive” in each case. The Potency in assay [5] is 11.2 µM (active).

In the case of `O=C(CCCN1CCN(c2ccc(F)cc2)CC1)NC1c2ccccc2CSc2ccccc21` (stereo unspecified), the Potency entry in assay [1], in assay [2], in assay [3] and in assay [5] was “inactive” in each case.

Turning to `O=C(CCC1CCN(Cc2ccccc2)CC1)c1ccc2c(c1)NCCCC2`, the Potency entry in assay [2] and in assay [3] was “inactive” throughout.

Turning to `CCCCN(CCCC)CCC(O)c1cc2c(Cl)cc(Cl)cc2c2cc(C(F)(F)F)ccc12` (stereo unspecified), the Potency entry in assay [1] and in assay [2] was “inactive” each time. In assay [5], the Potency is 3.55 µM (active).

Regarding `CN1CCCN(C(c2ccccc2)c2ccc(Cl)cc2)CC1` (stereo unspecified), in assay [2], the Potency entry is “inactive”. In addition, the Potency in assay [5] was 10 µM (active).

Take `O=c1c(-c2ccccc2)c1-c1ccccc1`: the Potency result in assay [2] was “inactive”.

`c1ccc(-c2ccc(C(c3ccccc3)n3ccnc3)cc2)cc1` (stereo unspecified): the Potency result in assay [1] and in assay [3] was “inactive” throughout.

On to `CC(=O)c1ccc2c(c1)N(CCCN1CCC(CCO)CC1)c1ccccc1S2`, for which the Potency result in assay [1], in assay [2] and in assay [3] was “inactive” in each case. Moreover, in assay [5], the Potency is 11.2 µM (active).

Turning to `NC(=O)C1(N2CCCCC2)CCN(CCCN2c3ccccc3CCc3ccc(Cl)cc32)CC1`, the Potency in assay [4] is 12.6 µM (active).

As for `CCCCOc1ccc(C(=O)CCN2CCCCC2)cc1`, in assay [2], the Potency entry is “inactive”.

With `Fc1ccc(C(c2ccc(F)cc2)N2CCN(C/C=C/c3ccccc3)CC2)cc1`, the Potency result in assay [1], in assay [2] and in assay [3] was “inactive” each time. Also, in assay [5], the Potency is 11.2 µM (active).

As for `COc1ccc2cc1Oc1ccc(cc1)C[C@H]1c3c(cc4c(c3Oc3cc5c(cc3OC)CCN(C)[C@@H]5C2)OCO4)CCN1C`, the values for the Potency in assay [4], in assay [3] and in assay [5] were 3.55 µM (active), 11.2 µM (active) and 1 µM (active), respectively.

For the molecule `NC(N)=N/N=C/c1c(Cl)cccc1Cl`, the Potency result in assay [2] was “inactive”.

With `O=C1NC2CCCCN2C12CCN(CCCN1c3ccccc3CCc3ccc(Cl)cc31)CC2` (stereo unspecified), the Potency in assay [4] was 12.6 µM (active). In addition, in assay [2], the Potency result was “inactive”.

In the case of `CN(C(=O)CN(CCO)CC(=O)N(C)C(C)(C)Cc1ccccc1)C(C)(C)Cc1ccccc1`, in assay [2], the Potency result is “inactive”.

For `CCN(CC)CCOc1ccc(/C(=C(\Cl)c2ccccc2)c2ccccc2)cc1`, the Potency entry in assay [2] is “inactive”.

For the molecule `CCC(=O)c1ccc2c(c1)N(CCCN(C)C)c1ccccc1S2`, the Potency result in assay [2] and in assay [3] was “inactive” throughout. Moreover, the Potency in assay [5] was 11.2 µM (active).

For the molecule `O=C1NCCN1CCN1CCC(c2cn(-c3ccc(F)cc3)c3ccc(Cl)cc23)CC1`, in assay [4], the Potency is 8.91 µM (active).

In the case of `CCCCC1C(=O)N(c2ccccc2)N(c2ccc(O)cc2)C1=O` (stereo unspecified), the Potency in assay [2] is 22.4 µM (active).

On to `CN(C)CCCN1c2ccccc2Sc2ccc(C(F)(F)F)cc21`, for which the Potency in assay [5] is 10 µM (active).

For `CC1=CC(=O)c2ccccc2C1=O`, the Potency entry in assay [2] was “inactive”.

As for `Cc1ccc2nc(N)[nH]c(=O)c2c1Sc1ccncc1`, in assay [2], the Potency result is “inactive”.
